Only some compounds are listed: those with a hit (about 6.3% of all), similar ones and a draw of the others.
RORg inh = ROR gamma (mouse) transcription inhibition. P51450. Drosophila S2 Gal4-RORgamma UAS-luciferase reporter, 20 h. Potency, µM (series often up to 53.6 µM), for the others: at the top dose activity change, negative = inhibition, usual class: inhibitors. 310,000 tested, 5.4% active. AID 2551; also: % is scaled to controls: 0 for no effect and ±100 for the full control effect; nearly all actives have a fitted effect of over 60% in size
Target sequence (P51450 whole entry, looked up, the tested form may be a part): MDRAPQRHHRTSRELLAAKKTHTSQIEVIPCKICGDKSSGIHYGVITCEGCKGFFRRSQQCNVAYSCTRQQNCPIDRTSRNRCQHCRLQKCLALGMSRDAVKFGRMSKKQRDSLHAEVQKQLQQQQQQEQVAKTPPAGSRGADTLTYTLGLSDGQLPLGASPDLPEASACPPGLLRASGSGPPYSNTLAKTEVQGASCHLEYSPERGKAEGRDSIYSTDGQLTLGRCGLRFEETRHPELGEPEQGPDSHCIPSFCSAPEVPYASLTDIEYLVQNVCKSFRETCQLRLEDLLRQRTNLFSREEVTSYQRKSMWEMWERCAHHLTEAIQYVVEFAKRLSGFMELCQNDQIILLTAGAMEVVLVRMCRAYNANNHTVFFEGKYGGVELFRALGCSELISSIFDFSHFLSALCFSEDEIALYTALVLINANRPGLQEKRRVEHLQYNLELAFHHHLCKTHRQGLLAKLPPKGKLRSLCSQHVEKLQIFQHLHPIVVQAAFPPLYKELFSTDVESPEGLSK
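Stably transfected Drosophila Schneider cells are the test system, with ROR gamma fused to Gal4 and luciferase under UAS control; luminescence is read after 20 hr of 700 uM copper sulfate induction at ambient temperature.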
TGFb inhibitor = TGF-b pathway inhibition; HepG2 CAGA-GFP TGF-b/SMAD3 reporter, GFP fluorescence, 18 h; TGF-beta stimulated, 500 pg/mL final; Potency, µM (top dose mostly 46.1 µM), for the others: at the highest dose activity, negative = inhibition, most hits filed as inhibitors; 410,000 tested, 1.2% active; AID 588855; also: % is scaled to controls: 0 for no effect and ±100 for the full control effect; nearly all actives have a fitted effect of over 65% in size
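Inhibition of TGF-beta-driven CAGA-GFP reporter expression in HEPG2 cells is measured by cellular GFP fluorescence after 18 h stimulation with 500 pg/mL recombinant TGF-beta in 1% FBS medium at 37 degrees C.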
ATXN2 expr inh = inhibitors of ATXN2 expression; HEK-293 ATXN2-luciferase reporter, luminescence, 24 h; Potency, µM (top dose mostly 57 µM), inactives show at the top dose activity change, negative = inhibition, most hits filed as inhibitors; 360,000 tested, 0.72% active; AID 1745845; also: % is scaled to controls: 0 for no effect and ±100 for the full control effect; nearly all actives have a fitted effect of over 55% in size
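qHTS (up to 57 uM final) was run with 24 h compound exposure of reporter cells at 37 °C. Each well was multiplexed: SteadyGlo luminescence measured ATXN2-luciferase expression after a fluorogenic Gly-Phe-AFC viability readout (25 uM final).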
S2 tox = cell viability loss in ATXN counter-screen. S2 cells (HEK-293 line with an ATXN2-luciferase reporter) viability, CellTiter-Fluor protease fluorescence, 24 h. Potency, µM (top dose mostly 56.7 µM), hits mostly cytotoxic. 400,000 tested, 0.49% active. AID 651635; also: nearly all actives have a fitted effect of over 40% in size
HepG2 viability = kills HepG2 cells in TGF-b inhibitor counter-screen; HepG2 CAGA-GFP viability, ATP luminescence, 18 h; Potency, µM (doses to about 46.1 µM), without a hit: at the top dose activity change, negative = cytotoxicity, most hits filed as cytotoxic; 410,000 tested, 0.76% active
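HepG2 CAGA-GFP cells (1000/well, DMEM with 1% FBS) received compound, then TGF-beta at 500 pg/mL final, and were incubated 18 hours at 37 degrees C. Viability was read by CellTiter-Glo luminescence. Media-only wells were set as complete cell-killing and DMSO as no toxicity.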
VP16 counter = Gal4-VP16 reporter inhibition counter-screen; Drosophila S2 Gal4-VP16 UAS-luciferase, luminescence, 20 h; Potency, µM (top dose mostly 53.6 µM), for the others: top-dose activity, negative = inhibition, most hits filed as inhibitors; 310,000 tested, 3.5% active; AID 2546;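 also: Gal4-VP16 expression switched on by copper sulfate through the metallothionein promoter; % is scaled to controls: 0 for no effect and ±100 for the full control effect; nearly all actives have a fitted effect of over 50% in size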
Starred values were filed as active, the others as inactive; i = inactive; ? = inconclusive; / = no result shown; ! = repeats disagree; [ ] = dose if it differs, or a comment. Calls follow the shape of the dose curve; as a rule, active = well fitted curve in the direction sought with a large enough effect; inconclusive = small, poorly fitted or top-dose-only effect, or another doubt; inactive = no such curve, though single readings can be large; an effect the other way counts as inactive or inconclusive. Potency is read from the fitted curve at half-maximal effect.

SMILES	RORg inh	TGFb inhibitor	ATXN2 expr inh	S2 tox	HepG2 viability	VP16 counter
COC(=O)C1=C(C)N(C)C(=S)NC1c1c(OC)ccc2ccccc12 (stereo not drawn)	7.9µM*	-7%	-10%	?	-30%	?
O=C(Nc1nc(-c2ccc(F)c(F)c2)cs1)Nc1ccc(F)cc1F	-2%	-10%	5µM*	?	11%	-2%
COc1ccc(-c2nc3ccc(C)cn3c2Cc2ccccc2)cc1OC	/	?	?	28µM*	-43%	/
O=C1N/C(=C\c2ccc(O)cc2)C(=O)c2ccccc21	?	-22%	44%	?	-61%	10µM*
Cc1cc(F)ccc1NC(=O)Cn1cc(S(=O)(=O)NC(C)C)c(S(=O)(=O)NC(C)C)c1	/	-12%	7%	i	-1%	/
Clc1ccc2nnnc(-c3ccccc3)c2c1	?	?	15µM*	?	31%	-20%
CCN(CC)CCNC(=O)c1[nH]c2ccc(OCc3ccccc3)cc2c1C	13µM*	?	?	?	-40%	-17%
Oc1ccc(Cl)cc1C1=NNC(c2cc(Br)cc3c2OCOC3)C1 (stereo not drawn)	7.9µM*	-20%	-13%	i	-14%	?
CCOC(=O)c1n[nH]n2c1nc(=S)c1ccccc12	6.3µM*	1%	0%	?	-14%	?
CC(C)(C)S(=O)(=O)c1cnc2c(-c3ccc(Cl)cc3)cnn2c1N	2.8µM*	26%	6%	?	-9%	-10%
O=c1nccc(N/N=C/c2ccccc2O)[nH]1	3.5µM*	?	?	i	-30%	7.1µM*
FC(F)(F)c1cc(CO[C@H]2CCCN[C@H]2c2ccccc2)cc(C(F)(F)F)c1	25µM*	/	/	/	/	-28%
CCCCC(CC)Cn1c(N)c(C#N)c2nc3ccccc3nc21 (stereo not drawn)	7%	?	-18%	i	14µM*	-18%
COc1ccc(N2CCN(C(=O)CS(=O)Cc3nc(-c4ccc(OC)c(OC)c4)oc3C)CC2)cc1 (stereo not drawn)	0%	0%	-12%	i	-4%	6%
Cc1cc(C(=O)COC(=O)c2cccnc2Cl)c(C)n1CC1CCCO1 (stereo not drawn)	?	-1%	?	i	-2%	-18%
Cc1ccc(-c2nn(-c3ccccc3)cc2/C=N/n2c(-c3ccncc3)n[nH]c2=S)cc1	-9%	9%	68%	i	24%	-4%
CCOC(=O)C(Cc1c[nH]c2ccccc12)NC(=O)COc1ccc(Cl)c(C)c1 (stereo not drawn)	/	?	/	/	-81%	/
S=C(Nc1ccc(Cl)cc1)N1CCCC1	-45%	-3%	15%	i	5%	8%
COc1ccccc1-n1cc(C(=O)NCCN2Cc3ccccc3OC(c3ccsc3)C2)cn1 (stereo not drawn)	/	/	/	i	/	/
Cc1ccc(Cl)cc1NC(=S)NN	8.9µM*	-19%	-24%	?	-11%	?
O=C(O)CCNc1cc(N2CCc3ccccc3CC2)nc(-c2ccccn2)n1	/	/	-21%	/	/	/
O=C(CSc1nccc(-c2cccs2)n1)Nc1cccc(Cl)c1	?	7%	-27%	i	29%	?
CC1CN(C(=S)SCC(=O)c2ccc([N+](=O)[O-])cc2)CC(C)O1 (stereo not drawn)	18%	10%	-12%	i	-9%	3%
CCN(CC)C(=O)Cn1c(=O)n(CCCCCC(=O)Nc2ccccc2)c(=O)c2sccc21	?	?	7%	i	3.2µM*!	?
CCOC(=O)/C=C/C(=O)Nc1cccc([N+](=O)[O-])c1	17%[10 µM]	11µM*	?	?	13µM*	?
SMILES	RORg inh	TGFb inhibitor	ATXN2 expr inh	S2 tox	HepG2 viability	VP16 counter
CC1CCCCN1S(=O)(=O)c1ccc(C(=O)Nc2sccc2C(N)=O)cc1 (stereo not drawn)	-43%	-1%	8%	i	-24%	?
Cn1cc(S(=O)(=O)N2CCCC2)cc1C(=O)Nc1ccc(C(F)(F)F)cc1	/	?	/	/	-18%	/
Cc1ccc(C)c(NC(=O)c2cc(=O)c3cc(C)cc(C)c3o2)c1	/	0%	0%	i	6%	/
CC(C)c1ccc(NC(=S)N2CCN(Cc3ccccc3)CC2)cc1	7.9µM*	?	/	?	-19%	?
CC(=O)c1ccc(N2CCN(C(=O)CCCn3c(=S)[nH]c4cc5c(cc4c3=O)OCO5)CC2)cc1	11µM*	0%	2%	i	-24%	?
CCOc1cc(C(=O)NCc2ccc(-c3nc4ccccc4o3)cc2)cc(OCC)c1OCC	8%	7%	?	?	-9%	12%
Fc1cccc(NC(=S)N2CCc3ccccc32)c1	8.9µM*	?	-2%	i	-11%	?
COc1ccc(C(=O)NN(C)c2nc(-c3ccccc3)nnc2C(F)(F)F)cc1	-10%	15%	-13%	i	0%	-13%
O=C(CCCCCCNC(=O)c1cnc(N(c2ccccc2)c2ccccc2)nc1)NO	/	/	138%	/	/	/
COc1cc(OC)cc(-c2nnc3n2N=C(c2ccc(OC)c(OC)c2)CS3)c1	-3%	/	/	/	/	-3%
COc1cc(OC)c(S(=O)(=O)Nc2ccc(C)cn2)cc1NC(C)=O	7%	-13%	10%	i	10µM*	-2%
CCOC(=O)[C@]12CCCC=C1N(Cc1cccc3ccccc13)C(=O)[C@H](CC(=O)NCc1cccc3ccccc13)C2	/	/	5%	i	/	/
C[C@@H]1[C@@H](Sc2ccccc2)CC(=O)O[C@@H]1c1ccc(-c2ccccc2)cc1	-42%	?	18µM*	22µM*	11µM*	-29%
COC(=O)Cc1ccc(NC(=S)N2CCCC(C)C2)cc1 (stereo not drawn)	13µM*	-15%	-14%	i	-12%	11µM*
OC(c1cccc(F)c1)c1ncc(-c2ccc(Oc3ccccc3)cc2)[nH]1 (stereo not drawn)	/	?	-23%	?	-74%	/
O=C1C2CCCN2C(c2ccccc2)N1c1nccs1 (stereo not drawn)	5.6µM*	2%	4%	i	4%	-15%
CC1=C(C)/C(=N/OC(=O)c2cccc([N+](=O)[O-])c2)C=CC1=O	3.5µM*	?	3%	i	-43%	3.5µM*
Cc1cc(S(=O)(=O)N2CCOCC2)ccc1OCC(=O)Nc1ccccc1F	-28%	1%	-5%	i	7%	-1%
COc1ccc2c(c1)CCc1c(C(=O)Nc3ccc(OC)c(OC)c3)noc1-2	1.4µM*	17%	-7%	i	4%	?
O=C(CNC(=O)c1nc[nH]c1C(=O)NCC(=O)OCc1ccccc1)OCc1ccccc1	-39%	2%	-6%	i	15%	?
O=C(O)CCC1CCC(c2cc(F)ccc2F)(S(=O)(=O)c2ccc(Cl)cc2)CC1 (stereo not drawn)	/	/	25%	/	/	/
